Rows were chosen to be rich in hits. Some 2% of all compounds tested hit in one or more screens of this group.
Fh CTSL1 inh: counter-screen for PFM18AAP inhibitors: inhibitors of F. hepatica cathepsin L1; recombinant F. hepatica cathepsin L1, Z-Leu-Arg-MCA fluorescence; inhibition, % at 5.96 µM; 300,000 compounds, 0.49% hits; AID 1906;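 active = inhibition above the mean of all tested compounds plus 3 SD, set per screening campaign, cut at about 17% in these data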;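 also: 0% = plate median of test compound wells and 100% = 1 µM Z-Phe-Ala-diazomethylketone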
A3A deaminase: human APOBEC3A DNA deaminase inhibition. P31941. 330,000 compounds, 0.41% hits. recombinant A3A, FAM/TAMRA ssDNA deamination fluorescence. inhibition, % at 20 µM. AID 493011;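 active = at least 40% inhibition at 20 µM here, with at most 30% in a related deaminase screen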;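 also: plate controls were A3A with DMSO for no effect and wells lacking A3A enzyme for full effect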
Target sequence (P31941 whole entry, looked up): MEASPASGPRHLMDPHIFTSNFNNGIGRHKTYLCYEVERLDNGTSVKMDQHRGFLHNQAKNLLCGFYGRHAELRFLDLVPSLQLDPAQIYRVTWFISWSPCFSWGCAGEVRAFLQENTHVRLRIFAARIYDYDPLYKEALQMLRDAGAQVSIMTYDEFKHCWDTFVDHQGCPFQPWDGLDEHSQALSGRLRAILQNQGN
A3G deaminase: APOBEC3G (human) deaminase inhibition | Q9HC16 | recombinant A3G, ssDNA deamination FAM/TAMRA fluorescence | inhibition, % at 20 µM | 330,000 compounds, 0.28% hits;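 active = inhibition of at least 40% at 20 µM, with no more than 30% in the related APOBEC3A deaminase screen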;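 also: plate controls were DMSO wells with A3G for no effect and wells lacking A3G enzyme for full effect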
Target sequence (Q9HC16 whole entry, looked up): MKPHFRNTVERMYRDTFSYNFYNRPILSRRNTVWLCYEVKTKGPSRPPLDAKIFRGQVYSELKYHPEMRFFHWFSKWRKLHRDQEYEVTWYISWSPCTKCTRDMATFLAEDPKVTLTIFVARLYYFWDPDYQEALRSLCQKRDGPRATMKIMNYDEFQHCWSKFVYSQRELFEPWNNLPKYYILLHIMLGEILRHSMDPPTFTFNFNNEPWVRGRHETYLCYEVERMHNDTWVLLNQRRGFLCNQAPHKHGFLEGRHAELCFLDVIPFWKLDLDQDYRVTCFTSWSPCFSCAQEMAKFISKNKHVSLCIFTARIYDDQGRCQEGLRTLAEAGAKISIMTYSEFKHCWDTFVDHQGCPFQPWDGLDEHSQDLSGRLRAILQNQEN
HGIII-sPLA2 inh: Blocks human group III sPLA2 activity; QFRET BODIPY PC-A2 liposome hydrolysis, fluorescence; inhibition, % at 12.2 µM; 370,000 compounds, 0.56% hits; Q9NZ20; AID 743126;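 active = inhibition above mean plus 3 SD of compounds lying within the high and low control bounds, cut at about 19% in these data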;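 also: 0% = median of test compound wells and 100% = no enzyme DMSO wells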
NALP1 inh: NALP1 inhibition; S. cerevisiae NALP1/ASC/caspase-1 growth, X-gal OD620, 72 h; 280,000 compounds, 0.61% hits; inhibition, % at 10 µM; in the data active = inhibition mostly above about 24%, no sharp cut-off; inactive = mostly below about 32%
* hit, by the source's call.

What do the screens show for `C/C(=N/NC(=O)c1ccoc1C)c1cccs1`?
HGIII-sPLA2 inh: -3

What do the screens show for `O=C(CCCl)NC1CCCCN(Cc2ccc(OC(F)(F)F)cc2)C1=O` (stereo not given)?
HGIII-sPLA2 inh: 7

Results for CCCCCCn1c2c(c(=N)c3c1CCC3)CCC2 ?
Fh CTSL1 inh: 2; A3A deaminase: 0; A3G deaminase: -2; HGIII-sPLA2 inh: 3; NALP1 inh: 15

How did CS(=O)(=O)N1CCN(c2ccccc2NC(=O)C(c2ccccc2)c2ccccc2)CC1 do in these assays?
Fh CTSL1 inh: 1; A3A deaminase: 3; A3G deaminase: -10; HGIII-sPLA2 inh: -9; NALP1 inh: 43*

Results for COc1ccc(-c2cc(CNC(=O)CCl)on2)cc1 ?
Fh CTSL1 inh: 22*; A3A deaminase: 0; A3G deaminase: -3; HGIII-sPLA2 inh: 4; NALP1 inh: 3

What do the screens show for `C#CCNC(=O)C[C@H]1C[C@@]2(C(=O)OC)C(=C[C@H](C(C)(C)C)O[C@@H]2C)N(Cc2cccc3ccccc23)C1=O`?
HGIII-sPLA2 inh: -5

What do the screens show for `COc1ccccc1/C=C/C(=O)OCc1nc2ccccc2c(=O)[nH]1`?
Fh CTSL1 inh: 1; A3A deaminase: 1; A3G deaminase: -8; HGIII-sPLA2 inh: 0; NALP1 inh: 16*

How did O=C(c1coc(=O)c(Br)c1)N1CCOCC1 do in these assays?
HGIII-sPLA2 inh: 1; NALP1 inh: 34

How did CC(C)(C)n1nc(-c2ccc(F)cc2)c2c(N)ncnc21 do in these assays?
Fh CTSL1 inh: -4; A3A deaminase: -4; A3G deaminase: 39; HGIII-sPLA2 inh: -2; NALP1 inh: 92*

What do the screens show for `O=C(Nc1nncs1)c1cc(-c2ccncc2)nc2ccc(Cl)cc12`?
Fh CTSL1 inh: 2; A3A deaminase: -1; A3G deaminase: -11; HGIII-sPLA2 inh: -2; NALP1 inh: 27*

Results for COc1ccccc1C(=O)N/C(=C\c1ccccc1)C(=O)NCc1ccco1 ?
Fh CTSL1 inh: 17*; A3A deaminase: -2; A3G deaminase: -1; HGIII-sPLA2 inh: -1; NALP1 inh: -14

Results for COC(=O)c1ccccc1NC1=C/C(=N\S(=O)(=O)c2ccc(C(=O)O)cc2)c2ccccc2C1=O ?
Fh CTSL1 inh: 47*; A3A deaminase: 4; A3G deaminase: -2; NALP1 inh: 34

How did Cc1ccc(C(=O)NNC(=S)NC(=O)c2ccccc2)cc1 do in these assays?
Fh CTSL1 inh: -1; A3A deaminase: 0; A3G deaminase: -3; HGIII-sPLA2 inh: 35*

How did CCN(CC)S(=O)(=O)c1cccc(NC(=O)COC(=O)CNC(=O)c2cccc(F)c2)c1 do in these assays?
Fh CTSL1 inh: 18*; A3A deaminase: 5; A3G deaminase: -4; HGIII-sPLA2 inh: -2

How did O=C(Cc1ccc(F)cc1)Nc1nccs1 do in these assays?
Fh CTSL1 inh: 0; A3A deaminase: 0; A3G deaminase: -10; HGIII-sPLA2 inh: -6; NALP1 inh: 14

What do the screens show for `COC(=O)c1ccc(/C=N/Nc2nc(-c3ccccc3)cs2)cc1`?
Fh CTSL1 inh: -1; A3A deaminase: -1; A3G deaminase: -1; HGIII-sPLA2 inh: 0; NALP1 inh: -2

How did CCOc1ccc2nc(N3CCCC(C(=O)N4CCN(CC)CC4)C3)sc2c1 (stereo not given) do in these assays?
Fh CTSL1 inh: 1; A3A deaminase: -3; A3G deaminase: -10; HGIII-sPLA2 inh: -1; NALP1 inh: 34*

Results for COC(=O)[C@]12C[C@H](CC(=O)NCCc3ccccc3OC)C(=O)N(Cc3ccco3)C1=C[C@H](C(C)(C)C)O[C@@H]2C ?
HGIII-sPLA2 inh: -7

What do the screens show for `COc1ccccc1NC(=O)OC[C@@H]1CSCCS(=O)(=O)N1`?
HGIII-sPLA2 inh: 0

What do the screens show for `COc1cc(OC)c(C2=NOC(C(=O)N3CCCc4ccccc43)C2)cc1Cl` (stereo not given)?
Fh CTSL1 inh: 4; A3A deaminase: -2; A3G deaminase: -4; HGIII-sPLA2 inh: 0; NALP1 inh: 37*

How did CC(C)C(NC(=O)c1ccco1)C(=O)NCC(c1ccco1)N1CCCCC1 (stereo not given) do in these assays?
Fh CTSL1 inh: 79*; A3A deaminase: -3; A3G deaminase: -9; HGIII-sPLA2 inh: 3; NALP1 inh: -3

Results for N#Cc1cc2c(cc1NC(=O)CCn1cnnn1)OCO2 ?
Fh CTSL1 inh: -4; A3A deaminase: -5; A3G deaminase: -6; HGIII-sPLA2 inh: -3; NALP1 inh: 36*

What do the screens show for `O=C(COC(=O)c1ccc(Sc2ncn[nH]2)c([N+](=O)[O-])c1)Nc1ccc(Cl)c(Cl)c1`?
HGIII-sPLA2 inh: -23

What do the screens show for `O=C(CCl)Nc1cccc(-c2cnc3ccccc3n2)c1`?
Fh CTSL1 inh: 74*; A3A deaminase: 4; A3G deaminase: -1; HGIII-sPLA2 inh: -4; NALP1 inh: 22

How did CN(C)c1ccc(NC(=S)c2ccccn2)cc1 do in these assays?
Fh CTSL1 inh: -1; HGIII-sPLA2 inh: 13; NALP1 inh: 27

What do the screens show for `O=S1(=O)c2ccc(Br)cc2OC[C@@H](Cc2ccccc2)N1Cc1cn(Cc2ccccc2)nn1`?
HGIII-sPLA2 inh: 10

How did CC(C)CCNC(=O)[C@H]1COC(O)([C@H](Cc2ccccc2)NC(=O)[C@@H](NC(=O)OCc2ccccc2)C(C)C)CN1C (stereo not given in full) do in these assays?
HGIII-sPLA2 inh: 3

What do the screens show for `COc1ccc(N2CCCN(CC(=O)Nc3ccc(Cl)c(Cl)c3)CC2)cc1`?
HGIII-sPLA2 inh: 15

What do the screens show for `Cc1ccc(S(=O)(=O)N2CCCC2c2cccc3[nH]cc(C)c23)cc1` (stereo not given)?
HGIII-sPLA2 inh: -59

What do the screens show for `CCCOc1ccc(C(=O)NC(=S)Nc2nc3ccc(C)cc3s2)cc1`?
NALP1 inh: 7

What do the screens show for `O=S(=O)(c1ccc(Cl)s1)N1CCC(Cc2ccccc2)CC1`?
Fh CTSL1 inh: 4; A3A deaminase: 3; A3G deaminase: -1; HGIII-sPLA2 inh: -2; NALP1 inh: 40*

How did Cc1cccc(N2CCN(C(=O)c3cc(S(=O)(=O)N(C)C)ccc3Cl)CC2)c1C do in these assays?
HGIII-sPLA2 inh: -11

Results for COc1ccc(-n2c(SCC(=O)N3CCCCC3C)nnc2-c2ccncc2)cc1 (stereo not given) ?
HGIII-sPLA2 inh: 2

How did O=C(CCl)Nc1cc(-c2ccccc2)nn1-c1ccccc1 do in these assays?
Fh CTSL1 inh: 68*; A3A deaminase: -1; A3G deaminase: -4; HGIII-sPLA2 inh: -1; NALP1 inh: 77*

Results for Cc1ccc(-c2nnc(SCC(=O)CC(=O)Nc3ccccc3)n2C)cc1 ?
Fh CTSL1 inh: 1; A3A deaminase: -7; A3G deaminase: -7; HGIII-sPLA2 inh: 5; NALP1 inh: -29

How did C#CCOCCOCCOCCNc1nc(N2CCN(C(=O)[C@H]([C@@H](C)CC)n3cc([C@@H](N)CC(C)C)nn3)CC2)nc(N2CCN(C(=O)[C@H](CCCCN)n3cc([C@@H](N)C(C)CC)nn3)CC2)n1 (stereo not given in full) do in these assays?
Fh CTSL1 inh: 31*; A3A deaminase: -3; A3G deaminase: -9; NALP1 inh: 12

How did O=C(CSc1nnc(-c2ccccc2F)n1Cc1ccco1)Nc1ccccc1-c1ccccc1 do in these assays?
HGIII-sPLA2 inh: -4

Screens (PubChem BioAssay)
